From PubChem BioAssay (NCATS) come the findings set out here.

Results filed as inconclusive are left out. Calls of active or inactive are those of the source. Calls come from the whole dose curve.

Assay [1] in a line: qHTS drug screen for cell cycle checkpoint inhibitors in PARPi-resistant BRCA-mutant ovarian cancer cell lines. (AID 1963452). Note: potency is the fitted concentration of half-maximal effect. To be noted: PEO1/OlaR viability, CellTiter-Glo luminescence, 96 h; for Z-AUC: stronger effect = lower value. In outline:
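PEO1, PEO4 and PEO1/OlaR ovarian cancer cells, 600 per well, exposed 96 h at 37C to a dilution series. Viability read by CellTiter-Glo luminescence, normalized to DMSO and empty wells; activity summarized as Z-AUC.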

Assay [2] in a line: qHTS for identification of novel therapeutic agents for treatment of microphthalmiaassociated transcription factor (MiT) renal cell carcinoma (RCC) (AID 1963991). The settings on record: CellTiter-Glo, 48 h, stronger effect = lower value. Put shortly:
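Viability of three TFE3-fusion renal carcinoma lines measured by CellTiter-Glo after 48 h treatment with each of 1912 compounds at 11 concentrations. Responses scaled between DMSO (100%) and empty wells (0%) before curve fitting.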

Where [3] appears, read: measured here: PEO1 parental Z-AUC.
The mark [4] stands for this setting: TFE3-RCC UOK109 viability, measured here: UOK109 Z-AUC.
Setting [5] is: TFE3-RCC viability, measured here: UOK124 Z-AUC.
Where [6] appears, read: TFE3-RCC viability, measured here: UOK145 Z-AUC.

Turning to `C[C@]1(c2nc3c(C(N)=O)cccc3[nH]2)CCCN1`, the Z-AUC in assay [1] was 0.745 (inactive); in assay [1] (setting [3]), 0.586; in assay [1] (measured here: PEO4 Z-AUC), 0.314.
In the same order, the values of `OC[C@H](Cc1ccccc1)Nc1nc(Oc2ccc3c(c2)CCC3)nc2c1ncn2Cc1ccc(-c2ccccc2)cc1` are 0.712 (inactive), 0.249 and 0.323.
In the same order, the values of `CCCn1c(=O)c2[nH]c(C34CC5CC3C[C@@H](C5)C4)nc2n(CCC)c1=O` are 0.471 (inactive), 0.393 and 0.158.
In the case of `CC(C)(Sc1ccc(CCN(CCCCC2CCCCC2)C(=O)NC2CCCCC2)cc1)C(=O)O`, the Z-AUC in assay [1] was 1.3 (inactive); in assay [1] (setting [3]), 1.26; in assay [1] (measured here: PEO4 Z-AUC), 1.25. Also, the z-score was 0.806 in assay [2] (setting [4]), 0.0749 in assay [2] (setting [5]) and 0.555 in assay [2] (setting [6]).
`COc1ccc(CCN2CCN(CCCc3ccccc3)CC2)cc1OC`: the Z-AUC was -0.614 (inactive) in assay [1], -0.141 in assay [1] (setting [3]) and -0.419 in assay [1] (measured here: PEO4 Z-AUC).
In the same order, the values of `c1ccc(-c2nn3c(c2-c2ccnc4cc(OCCN5CCOCC5)ccc24)CCC3)nc1` are 0.744 (inactive), 0.379 and 0.692.
Consider `COc1cc(Nc2ncc3c(n2)-c2ccc(Cl)cc2C(c2c(F)cccc2OC)=NC3)ccc1C(=O)O`, for which the Z-AUC in assay [1] is -0.756 (inactive); in assay [1] (setting [3]), -0.991; in assay [1] (measured here: PEO4 Z-AUC), -1.47.
In the case of `CC(C)OC(=O)C1=CN(C(=O)c2ccc(F)c(F)c2)CC(C)(C)c2c1[nH]c1ccccc21`, the Z-AUC is -0.655 (inactive) in assay [1], 1.12 in assay [1] (setting [3]) and 0.385 in assay [1] (measured here: PEO4 Z-AUC). Also, the z-score in assay [2] (setting [4]) is 0.178; in assay [2] (setting [5]) it was 0.0335; in assay [2] (setting [6]) it was -0.0962.
Take `COc1ccc(CC2=NN3C([C@@H](CCc4ccccc4)[C@@H](C)O)=NC(C)C3C(=O)N2)cc1OC` (stereo partly drawn): the Z-AUC in assay [1] is -0.34 (inactive); in assay [1] (setting [3]), 0.752; in assay [1] (measured here: PEO4 Z-AUC), 0.704. Besides, the z-score is 1.24 in assay [2] (setting [4]), 0.967 in assay [2] (setting [5]) and 0.717 in assay [2] (setting [6]).
In the case of `Cc1n[nH]c(C)c1Cc1sc2c(c1C(=O)N1C[C@H](O)CO1)c(=O)n(C)c(=O)n2CC(C)C`, the Z-AUC in assay [1] was -0.106 (inactive); in assay [1] (setting [3]) it was -0.977; in assay [1] (measured here: PEO4 Z-AUC), -0.228. Further, the z-score in assay [2] (setting [4]) was found to be 0.549; in assay [2] (setting [5]), 0.656; in assay [2] (setting [6]), 0.704.
Turning to `O=C(Nc1cccnc1)N1CCC(Cc2cccc(Oc3ccc(C(F)(F)F)cn3)c2)CC1`, the Z-AUC in assay [1] is -0.589 (inactive); in assay [1] (setting [3]), -1.46; in assay [1] (measured here: PEO4 Z-AUC) it was -1.18.
As to `Cc1cc(SCc2sc(-c3ccc(C(F)(F)F)cc3)nc2C)ccc1OCC(=O)O`, the Z-AUC in assay [1] was 1.25 (inactive); in assay [1] (setting [3]), 0.45; in assay [1] (measured here: PEO4 Z-AUC), 0.535. The z-score in assay [2] (setting [4]) amounted to 0.936; in assay [2] (setting [5]), 0.482; in assay [2] (setting [6]) it was 0.629.
With `NC(=O)C1CCCc2c1[nH]c1ccc(Cl)cc21` (stereo not drawn), the Z-AUC in assay [1] was -0.722 (inactive); in assay [1] (setting [3]), 0.489; in assay [1] (measured here: PEO4 Z-AUC), -0.557. Moreover, the results for the z-score in assay [2] (setting [4]), in assay [2] (setting [5]) and in assay [2] (setting [6]) were 0.0433, 0.823 and 0.151, respectively.
On to `CCc1cncnc1N1CCN(Cc2nc3ccc(C(F)(F)F)cc3[nH]2)CC1`, for which the Z-AUC in assay [1] is -0.0922 (inactive); in assay [1] (setting [3]) it was -0.164; in assay [1] (measured here: PEO4 Z-AUC), 0.451.
Consider `Nc1cccc(S(=O)(=O)N2CCCN(S(=O)(=O)c3ccc4c(c3)OCCO4)CC2)c1`, for which the Z-AUC in assay [1] was 1.03 (inactive); in assay [1] (setting [3]), 0.843; in assay [1] (measured here: PEO4 Z-AUC), 0.787. The z-score came to 0.453 in assay [2] (setting [4]), 0.564 in assay [2] (setting [5]) and 0.252 in assay [2] (setting [6]).
Take `C[C@H](NC(=O)Cc1cc(F)cc(F)c1)C(=O)N[C@@H]1C(=O)N(C)c2ccccc2-c2ccccc21`: the Z-AUC in assay [1] was -0.379 (inactive); in assay [1] (setting [3]), -0.57; in assay [1] (measured here: PEO4 Z-AUC), -0.563.
On the same counts, the results for `C/C(=C\C(=O)Nc1ccccc1C(=O)O)c1ccc2ccccc2c1` are 0.258 (inactive), 0.668 and 0.827.
For the compound `Cc1cc([C@@H](C)Nc2ccccc2C(=O)O)c2nc(N3CCOCC3)cc(=O)n2c1`, the figures for the Z-AUC in assay [1], in assay [1] (setting [3]) and in assay [1] (measured here: PEO4 Z-AUC) were 0.266 (inactive), 0.877 and 0.854, respectively.
On the same counts, the results for `CCOc1ccn(-c2ccc(F)cc2)c(=O)c1C(=O)Nc1ccc(Oc2ccnc(N)c2Cl)c(F)c1` are -0.773 (inactive), -0.706 and -0.86.
`Cn1cnc2c(F)c(Nc3ccc(Br)cc3Cl)c(C(=O)NOCCO)cc21`: the Z-AUC was 0.189 (inactive) in assay [1], 0.0472 in assay [1] (setting [3]) and -0.246 in assay [1] (measured here: PEO4 Z-AUC).
In the case of `Cc1cc(Nc2nc(N[C@@H](C)c3ncc(F)cn3)ncc2Cl)n[nH]1`, in assay [1], the Potency was 12.3 µM (active). Moreover, the Z-AUC in assay [1] (setting [3]) is -1.18; in assay [1] (measured here: PEO4 Z-AUC) it was -1.3.
`S=C(NCc1ccc2c(c1)OCO2)N1CCN(c2ncnc3c2oc2ccccc23)CC1`: the Z-AUC is -0.165 (inactive) in assay [1], -1.16 in assay [1] (setting [3]) and 0.0465 in assay [1] (measured here: PEO4 Z-AUC).
Consider `CCN(CC)CCCC(C)Nc1nc(C)cc(Nc2ccc3nc(C)cc(N)c3c2)n1` (stereo not drawn), for which the Z-AUC in assay [1] was 0.723 (inactive); in assay [1] (setting [3]), 0.692; in assay [1] (measured here: PEO4 Z-AUC), 0.29. The z-score in assay [2] (setting [4]) came to 0.273; in assay [2] (setting [5]) it was 0.864; in assay [2] (setting [6]) it was 0.237.
For `O=C(O)CCc1ccc(NCc2cccc(Oc3ccccc3)c2)cc1`, the Z-AUC is 1.62 (inactive) in assay [1], 1.54 in assay [1] (setting [3]) and 1.47 in assay [1] (measured here: PEO4 Z-AUC). Besides, the z-score in assay [2] (setting [4]) was determined as 0.226; in assay [2] (setting [5]), 0.797; in assay [2] (setting [6]), 0.0253.
On to `CC[C@@H](C)[C@H](NC(=O)[C@H](CC1CCCCC1)NC(=O)c1ccno1)C(=O)N1CCC2(CCc3ccccc32)CC1`, for which the Z-AUC in assay [1] is -0.29 (inactive); in assay [1] (setting [3]), -0.177; in assay [1] (measured here: PEO4 Z-AUC), -0.471. Moreover, the z-score in assay [2] (setting [4]) is 0.139; in assay [2] (setting [5]) it was 0.261; in assay [2] (setting [6]), -0.242.
With `CN(C)C(=O)c1ccc(S(=O)(=O)c2ccc(NC(=O)[C@@](C)(O)C(F)(F)F)c(Cl)c2)cc1`, the figures for the Z-AUC in assay [1], in assay [1] (setting [3]) and in assay [1] (measured here: PEO4 Z-AUC) were 0.422 (inactive), -0.221 and 0.763, respectively.
As for `CC(=O)NC(C)c1ccc(Oc2ccc(OC(C)C)cc2)cc1` (stereo not drawn), the results for the Z-AUC in assay [1], in assay [1] (setting [3]) and in assay [1] (measured here: PEO4 Z-AUC) were 0.0363 (inactive), 0.0694 and -0.363, respectively.
Consider `COc1ccccc1-c1cccc(-c2c(O)c3cc(C#N)c(Cl)cc3[nH]c2=O)c1`, for which the figures for the Z-AUC in assay [1], in assay [1] (setting [3]) and in assay [1] (measured here: PEO4 Z-AUC) were 0.395 (inactive), 0.311 and 0.381, respectively. In addition, the figures for the z-score in assay [2] (setting [4]), in assay [2] (setting [5]) and in assay [2] (setting [6]) were 1.05, -0.0424 and 0.756, respectively.
Regarding `NC(=O)c1ccc(-c2nc(-c3ccc4c(c3)OCO4)c(-c3ccccn3)[nH]2)cc1`, the Z-AUC is 0.53 (inactive) in assay [1], 1.15 in assay [1] (setting [3]) and 0.909 in assay [1] (measured here: PEO4 Z-AUC). Further, the z-score came out at 0.874 in assay [2] (setting [4]), 1.69 in assay [2] (setting [5]) and 0.197 in assay [2] (setting [6]).
